IL1B secr inh – qHTS for Inhibitors of Inflammasome Signaling: IL-1-beta AlphaLISA Primary Screen; activity change, % at 57.5 µM; hit rate 4.7% among 360,000; THP-1 LPS/ATP IL-1B secretion, AlphaLISA, 16 h; active compounds read low; AID 743279, 2014; in the data active = activity change below about -50%; inconclusive = mostly about -30% to -49%; also: % is scaled to controls: 0 for no effect and ±100 for the full control effect
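THP-1 cells pretreated 1 hr with compounds (up to 57.5 uM final), then stimulated with LPS (250 ng/mL final) plus ATP (1.25 mM final); secreted IL-1B measured by AlphaLISA after 16 hr, decreased signal indicating inhibition.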
KB-3-1 cytotox – qHTS assay for MDR1-selective chemotherapeutics: Primary screen using the parental adenocarcinoma cell KB-3-1. hit rate 1.4% among 400,000. KB-3-1 viability, CellTiter-Glo ATP luminescence, 72 h. Potency, µM (titrated, usually from 46.1 µM), usual class: cytotoxic; also: potency is read from the fitted curve at half-maximal effect; % is scaled to controls: 0 for no effect and ±100 for the full control effect; nearly all actives have a fitted effect of over 60% in size
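KB-3-1 cells, DMEM (no phenol red) + 10% FBS; compound by pin transfer, 72 h, 37 °C. Readout: CellTiter-Glo luminescence after 10 min. Data normalized, curve-fitted.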
SW480 rerep – A quantitative high throughput screen for small molecules that induce DNA re-replication in SW480 colon adenocarcinoma cells. hit rate 1.8% among 340,000. SW480 DNA re-replication, Hoechst DNA content imaging, 48 h. Potency, µM (titrated, usually from 46.1 µM), without a hit: at the highest dose re-replication activation, hits mostly activators; also: potency is read from the fitted curve at half-maximal effect; % of control where 0% means no effect; nearly all actives have a fitted effect of over 55% in size
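Cells (250 per well) received 23 nL compound or DMSO by pin tool and were kept 48 hr at 37 C, 5% CO2. Nuclei were then stained with Hoechst for 40 min and scanned for DNA content.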
MCF10A rereplic – A quantitative high throughput screen for small molecules that induce DNA re-replication in MCF 10a normal breast cells; MCF 10A DNA re-replication, Hoechst nuclear intensity, 48 h; Potency, µM (doses to about 46.1 µM), for inactives: top-dose activity, positive = re-replication, hits mostly activators; hit rate 2.9% among 350,000; also: potency is read from the fitted curve at half-maximal effect; % of control where 0% means no effect; nearly all actives have a fitted effect of over 50% in size
KB-V1 MDR tox – qHTS assay for MDR1-selective chemotherapeutics: Primary screen using the drug-selected MDR subline cells KB-V1. hit rate 3.4% among 400,000. Potency, µM (series often up to 46.1 µM), most hits filed as cytotoxic. KB-V1 MDR cells viability, CellTiter-Glo, 72 h. AID 1347076, 2019; also: potency is read from the fitted curve at half-maximal effect; % is scaled to controls: 0 for no effect and ±100 for the full control effect; nearly all actives have a fitted effect of over 60% in size
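KB-V1 MDR subline cells in DMEM (phenol-red free, 10% FBS) exposed to compounds in qHTS concentration series for 72 h at 37 degrees C. Viability read by CellTiter-Glo luminescence; concentration-effect curves fitted after normalization and correction.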
Starred values were filed as active, the others as inactive; i = inactive; u = inconclusive; x = not tested or not shown; [ ] = remark or other dose. Hits are enriched below; roughly 9.9% of the tested compounds scored in any of these assays. Unless noted, calls follow the shape of the dose curve; as a rule, active = well fitted curve in the direction sought with a large enough effect; inconclusive = small, poorly fitted or top-dose-only effect, or another doubt; inactive = no such curve, though single readings can be large; an effect the other way counts as inactive or inconclusive.

SMILES | IL1B secr inh | KB-3-1 cytotox | SW480 rerep | MCF10A rereplic | KB-V1 MDR tox
c1ccc(Cc2nnc3sc(-c4ccccn4)nn23)cc1 | 12.0 | u | -4.2% | 1.0% | 16.4µM*
O=C(NCc1cccc(Br)c1)c1cnn(-c2ccc(F)cc2)c1-n1cccc1 | x | i | x | x | u
COc1cc(NC(=O)CSc2nc(C)c(C)c(C)n2)c(C)cc1[N+](=O)[O-] | 40.7 | i | -13.9% | 6.8% | 14.6µM*
Cc1ccc(C(=O)OCn2ncc(Cl)c(Cl)c2=O)cc1 | -99.1* | 4.61µM* | u | 3.66µM* | u
CCOC(=O)CNC(=S)N(CCCN1CCN(C)CC1)Cc1cccs1 | -1.2 | i | 1.0% | 17.1% | i
CCn1c(SCCOc2ccc(Cl)cc2)nnc1-c1cccs1 | -22.9 | i | -6.5% | 15.1% | 9.2µM*
CCn1c(-c2ccc(N(C)C)cc2)nc2ccccc21 | -12.4 | 13µM* | 8.4% | 14.5% | 16.4µM*
CC(=O)c1ccccc1C(=O)N1CCCC(CNC(=O)c2ccc(F)cc2)C1 (stereo not drawn) | 11.4 | i | x | x | i
CCOC(=O)CSc1nc(=O)n2cc(C)ccc2n1 | -23.2 | i | -2.1% | -1.8% | i
c1cc(SC2CCCCC2)cc(-c2nc3cnccn3c2NC2CCCCC2)c1 | -65.6* | u | 3.26µM* | 5.8µM* | u
COc1cc(OC)c(NC(=O)c2nn(-c3ccc(C)cc3)c(=O)c3c2c2ccccc2n3C)cc1Cl | x | i | x | x | i
CCc1nc(SCC(=O)Nc2nc3c(s2)CCCC3)c2ccccc2n1 | -85.7* | u | u | -181.5%[0.0737 µM] | i
Cc1cc(NC(=O)CSc2nnc(-c3ccncc3)n2N)ccc1Br | 9.5 | i | -4.8% | 0.1% | i
Clc1cccc(-c2ccc(C=Nc3ccc(N4CCOCC4)cc3)o2)c1Cl | -1.9 | i | u | 20.6µM* | i
COc1ccc(OC)c(Nc2nc(=O)c3cccnc3s2)c1 | -5.5 | i | -4.1% | 2.0% | u
Cc1cc(C)c2c(n1)nn1c(NCCOCCO)cc(C)nc21 | 0.0 | i | -3.8% | 2.2% | i
CC1CCCN(C(=O)c2ccc3c(c2NCCO)C(=O)c2ccccc2C3=O)C1 (stereo not drawn) | u | i | -4.7% | 6.3% | 4.61µM*
CCOC(=O)N1CCN(S(=O)(=O)c2ccc(OC)c(Cl)c2)CC1 | 2.4 | i | -0.3% | -11.4% | i
CCOC(=O)c1sc2nc(CC(=O)OC)nc(NCCN(CC)CC)c2c1C | 0.0 | i | 1.7% | 5.5% | 9.2µM*
C=CCn1c(=O)c2c3c(sc2n2c(Nc4ccc(OC)cc4)nnc12)CCCC3 | -70.9* | u | -2.1% | 13.4% | u
COc1ccc(-n2c(CNc3ccc(C)cc3)nnc2SCC(=O)Nc2nc(-c3ccccc3)cs2)cc1 | 39.8 | i | u | 14.6µM* | i
CCOc1ccc(NC(=O)Nc2cccn(Cc3ccccc3)c2=O)cc1 | -74.2* | u | 10.4% | 16.5% | 5.8µM*
Cc1cccc(C)c1Nc1sc(C(=O)c2ccccc2)c(N)c1C(=O)Nc1ccc(F)cc1 | x | i | x | x | u
O=C(NCc1ccc(Cl)cc1)c1ccc(OCC2CCCO2)cc1 (stereo not drawn) | -5.6 | i | -2.1% | 7.0% | 16.4µM*
CCOC1=C2CN(S(=O)(=O)c3ccc(C)cc3)C(c3ccc(CC)cc3)CC2N(S(=O)(=O)c2ccc(C)cc2)C(c2ccc(CC)cc2)C1 (stereo not drawn) | 9.2 | 1.03µM* | x | x | i
SMILES | IL1B secr inh | KB-3-1 cytotox | SW480 rerep | MCF10A rereplic | KB-V1 MDR tox
COc1ccccc1NS(=O)(=O)c1cc(NC(=O)c2ccc(Cl)nc2)ccc1Cl | -63.2* | u | 0.9% | 18.4µM* | 8.2µM*
Cc1cc(=O)oc2cc(OC(C)C(=O)NC3(C#N)CCCCC3)ccc12 (stereo not drawn) | -14.7 | i | -6.2% | -4.1% | i
S=C(Nc1ccc(Cl)c(Cl)c1)N1CCCC1 | -27.9 | u | 2.1% | -3.7% | i
CN(C(=O)c1ccc(Br)o1)C1(C)CCS(=O)(=O)C1 (stereo not drawn) | -7.3 | i | 29.0% | 3.9% | i
CC(C)CCNC(=O)C1CCN(S(=O)(=O)c2cccc3nsnc23)CC1 | x | i | x | x | i
O=c1c2ccccc2sc2nc(CCl)nn12 | 13.4 | 6.51µM* | -2.4% | u | u
Cc1ccc(Nc2nc(N)nc(COC(=O)c3ccc(Br)o3)n2)cc1 | -7.2 | i | -3.5% | 2.2% | i
Cc1cccc(N2C(=O)C=CC2=O)c1 | -9.0 | i | u | 20.6µM* | i
CN(C(=O)Cn1cnc2onc(-c3ccc(F)cc3)c2c1=O)c1ccccc1Cl | x | i | x | x | i
FC(F)(F)c1ccncc1-c1nnnn1-c1ccc(Cl)cc1 | 6.7 | i | -20.7% | 4.7% | i
Cc1nn2c(-c3cccc(NC(=O)c4ccco4)c3)nnc2c2ccccc12 | u | i | 4.6% | u | i
Cc1nnc(NC(=O)c2ccc(S(=O)(=O)N3CCCCC3)cc2)s1 | -5.7 | i | -10.8% | 1.8% | i
CCc1ccccc1NC(=O)CC1S/C(=N\c2nccs2)N(CC)C1=O (stereo not drawn) | -8.5 | i | 1.6% | u | 8.2µM*
Cc1cccc(C(=O)NCC(=O)OCc2cc(=O)n3nc(C4CCCCC4)sc3n2)c1 | x | u | x | x | i
CNC(=O)/C(C#N)=C/c1c(N2CCN(C)CC2)nc2c(C)cccn2c1=O | -0.1 | i | u | -4.3% | i
C=CCNCCCCOc1ccccc1-c1ccccc1 | -84.9* | i | 13.6% | u | i
CCC1CSC(Nc2ccc(C(=O)/C=C/c3ccc(Oc4ccccc4)cc3)cc2)=N1 (stereo not drawn) | u | u | u | u | 18.4µM*
CCCCCC(=O)Nc1ccc(-c2csc(C)n2)cc1 | 7.8 | i | 1.1% | -32.6% | u
Cc1ccc(NC(=O)c2ccc(C(=O)c3ccccc3)cc2)nc1 | -13.8 | 14.6µM* | u | 1.0% | u
CCNS(=O)(=O)c1ccc2c(c1)NCC2 | 13.5 | i | 5.8µM* | -4.8% | i
O=C(CSCc1ccccc1Br)N/N=C/c1ccc(OCC(=O)N2CCCCC2)cc1 | 0.0 | i | x | 0.7% | i
Cc1ccc(S(=O)(=O)N2CCC(C(=O)N/N=C/c3cccnc3)CC2)cc1 | 9.6 | i | 0.4% | 1.8% | i
CCc1ccc(NC(=O)c2cc3c(COC(C)=O)cnc(C)c3oc2=O)cc1 | x | i | x | x | i
